# Assay outcomes from PubChem BioAssay.
# Compounds with a hit are over-represented: about 2.6% of the library has one in this group of screens.
# TROY signal inh – blocks TROY-dependent signaling in reporter cells; Q293 LMP1-TROYcd NF-kB luciferase reporter, 4 h; inhibition, % at 10 µM; 360,000 compounds, 0.98% hits; AID 1347056;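 active = compounds whose plate-normalised and pattern-corrected inhibition of the luciferase reporter signal at the single screening dose is 50% or more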
# CF NFkB block – cystic fibrosis NF-kB activation inhibition; 360,000 compounds, 0.86% hits; AID 588850; inhibition, % at 5 µM; KKLEB NF-kB-GFP reporter, PAF-induced, GFP fluorescence overnight;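 active = at least 50% inhibition at 5 µM, scaled per plate between neutral and stimulator controls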;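 note: PAF is a Pseudomonas aeruginosa culture filtrate used as stimulus; plate controls were PAF-stimulated DMSO wells for no effect and unstimulated DMSO wells for full effect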
# LGR2 inh – blocks bursicon-induced cAMP signaling via Drosophila LGR2; AID 720647; HEK293 LGR2, CRE-luciferase, bursicon-stimulated, 4 h; 380,000 compounds, 0.35% hits; inhibition, % at 9.99 µM;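 active = drop in luminescence signal, shown as inhibition above about 50% in the replicate tests, limit read from the data, passing the limit was not always enough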;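 note: agonist challenge used bursicon conditioned medium at about half maximal strength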
# KKLEB tox – counter-screen for CF NF-kB inhibitors: cytotoxicity; KKLEB CF airway cells viability, ATPlite luminescence, overnight; active compounds read low; cells stimulated with P. aeruginosa culture filtrate; activity change (cytotoxicity), % at 5 µM; 360,000 compounds, 0.36% hits; AID 602141;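 active = corrected activity change at or below -50% at 5 µM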
# EWS-Fli block – blocks EWS/Fli oncoprotein-driven transcription. A673 NR0B1-luciferase reporter, viability-normalised. inhibition, % at 12.6 µM. 350,000 compounds, 0.67% hits. AID 651661;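 active = mean inhibition of at least 50% after viability correction, with every replicate also passing that limit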;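 note: firefly luciferase signal divided by Alamar Blue viability fluorescence both relative to DMSO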
# TWEAK-Fn14 inh – inhibitors of TWEAK-Fn14 interaction signaling; TWEAK-stimulated Fn14 reporter cells, luciferase luminescence, 8 h; inhibition, % at 10 µM; 360,000 compounds, 2% hits; in the data active = inhibition above about 50%
# Numbers without * were called inactive; . = no result shown; ! = a repeat was not active.
SMILES,TROY signal inh,CF NFkB block,LGR2 inh,KKLEB tox,EWS-Fli block,TWEAK-Fn14 inh
Cn1nc(-c2ccc(OCC(=O)Nc3ccccc3)cc2)c2ccccc2c1=O,15,-20,.,-7,.,53*
CNc1nc2cc([N+](=O)[O-])c([N+](=O)[O-])cc2nc1NC,27,12,11,-2,10,51*
CCCNC(=O)C[C@H]1C[C@H]2c3cc(NC(=O)Nc4ccccc4F)ccc3O[C@H]2[C@@H](CO)O1,.,.,-1,.,-12,.
CC(C)(C)c1ccc2c(c1)C(=O)c1ccccc1C2=O,52*,-15,-56,-21,14,41
CN=C1S/C(=C\c2ccc(N3CCOCC3)cc2C)C(=O)N1C,-11,-15,-8,1,.,-13
O=[N+]([O-])c1ccccc1COc1ccc(Cl)c2cccnc12,-3,0,-97,-2,29,65*
c1ccc(-c2noc(-c3ccc4ccccc4c3)n2)cc1,69*,-30,.,-11,.,81*
C[C@@H]1CN([C@@H](C)CO)C(=O)c2cc(C#CC3CCCC3)cnc2O[C@H]1CN(C)C(=O)C1CCC1,.,.,11,.,4,.
O=C(NCc1ccccc1)[C@@H]1[C@@H](CO)[C@@H]2Cn3c(cccc3=O)[C@H]1N2Cc1cccnc1,.,.,-6,.,-5,.
NC(=O)c1sc2nc3c(c(-c4ccco4)c2c1N)CCC3,13,76*,7,-1,-18,17
CCOC(=O)COc1ccc(Br)cc1/C=C/c1[nH]c(=O)[nH]c(=O)c1[N+](=O)[O-],24,13,24,12,11,62*
Cc1cc(N2CCN(Cc3cn(C)nc3-c3cccc(Cl)c3)CC2)cc(C)n1,25,22,22,-17,58*,8
C[C@@H]1CN([C@H](C)CO)C(=O)c2cc(/C=C/c3ccccc3)cnc2O[C@H]1CN(C)C(=O)c1ccccc1,.,.,6,.,10,.
Cc1c(C(=O)NCCCN2CCCC2=O)oc2ccc(S(=O)(=O)N3CCOCC3)cc12,9,-4,.,-6,.,12
COc1ccc(/C=C/C(=O)Nc2ccccc2C(F)(F)F)cc1OC,-40,-4,-24,-10,-2,-10
CCCN(C)C[C@H]1Oc2cc(C3=CCCCC3)ccc2S(=O)(=O)N([C@@H](C)CO)C[C@H]1C,.,.,5,.,9,.
CC(=O)c1cccc(NS(=O)(=O)c2ccc(N/C=C/C(=O)c3ccc(F)cc3)cc2)c1,41,16,14,-12,.,89*
COC(=O)c1ccc(CN2CC(=O)N3[C@H](CO)[C@@H](c4ccc(-c5ccccc5F)cc4)[C@H]3C2)cc1,.,.,-9,.,6,.
CCN1CCN(c2cc(C)c3cc(NC(=S)N4CCCC(C)C4)ccc3n2)CC1 (stereo unspecified),83*,16,23,-15,7,86*
CO[C@@H]1CN(C)C(=O)c2ccc(NC(=O)Nc3c(C)noc3C)cc2OC[C@H](C)NC[C@@H]1C,.,.,7,.,-2,.
c1ccc(OCCn2cnc3ccccc32)cc1,-25,-3,-26,13,.,-28
O=C(Nc1cccc(F)c1)N1CC(=O)N2[C@@H](CO)[C@@H](c3ccc(-c4ccccc4)cc3)[C@@H]2C1,.,.,-11,.,-2,.
Cn1c(-c2ccc(F)cc2)cnc1SCC(=O)N1CCCCC1,17,-8,.,1,.,60*
Cc1cccc2sc(NNC(=O)c3ccc(S(=O)(=O)N4CCCC(C)C4)cc3)nc12 (stereo unspecified),46,5,43,7,17,63*
CCC(=O)Nc1ccc(N2CCN(C(=O)c3cccs3)CC2)cc1,-3,7,23,1,4,-4
SMILES,TROY signal inh,CF NFkB block,LGR2 inh,KKLEB tox,EWS-Fli block,TWEAK-Fn14 inh
Cc1ccc(S(=O)(=O)N/N=C/c2cccc([N+](=O)[O-])c2)cc1,-22,-10,3,7,.,13
CO[C@H]1CN(C)C(=O)c2cc(NS(=O)(=O)Cc3ccccc3)ccc2OC[C@H](C)NC[C@@H]1C,.,.,5,.,1,.
Cc1ccc(-c2nc(=S)c3c(n2Cc2cccnc2)CC(C)(C)OC3)cc1,7,-16,-8,18,2,74*
CCN(CC)c1ccc(N=C2C(=O)Nc3ccccc32)cc1,28,-6,-28,18,14,52*
COc1cc(/C=C2/SC(=S)NC2=O)ccc1OS(=O)(=O)c1ccc(C)cc1,59*,46,.,-27,.,40
C[C@@H]1CCCCO[C@@H](CN(C)C(=O)CCCN(C)C)[C@H](C)CN([C@H](C)CO)C(=O)c2cc(NC(=O)CCCN(C)C)ccc2O1,.,.,4,.,-12,.
N#CC1=C(N)Oc2cc(N)ccc2C1c1cc(Br)cs1 (stereo unspecified),-27,17,.,-7,58*,-27
CN(c1ccc(OCC(=O)Nc2nc(-c3ccccc3)cs2)cc1)S(=O)(=O)c1ccc(F)cc1,18,-19,6,-7,.,55*
Cc1ccc(N(NC(=O)C(O)(c2ccccc2)c2ccccc2)C(=O)CCl)cc1,-12,58*,-13,-66*,.,46
CCOC(=O)/C(=N/Nc1ccc(OC)cc1)Sc1nnc(CCc2ccccc2)n1-c1ccccc1,68*,1,-2,-15,9,51*
CCNC(=O)c1cc2c(c(-c3cccc(-c4cccnc4)c3)n1)[C@H](CCO)N(S(C)(=O)=O)C2,11,.,1,.,55*,28
COc1ccc(-n2c(=O)c(CCC(=O)N(C)Cc3ccccc3C)nc3ccccc32)cc1,23,-2,.,1,9,0
COC(=O)C[C@@H]1CC[C@H]2[C@@H](COC[C@H](O)CN2CCC(F)(F)F)O1,.,.,-2,.,-1,.
O=C1c2ccccc2C(=O)N1C1CCCCC1,-20,6,7,-4,5,-3
COC1OC(COC(=O)c2ccccc2)C(OC(=O)c2ccccc2)C1OC(=O)c1ccccc1 (stereo unspecified),5,-8,13,-11,-2,11
CCCC1O[C@@H]2CC3C4CCC5=CC(=O)C=C[C@]5(C)C4C(OC(C)=O)C[C@]3(C)[C@]2(C(=O)COC(C)=O)O1 (stereo partly specified),-1,24,.,12,.,-10
CCN1CCN(Cc2ccc(NC(=O)c3cc(NC(=O)c4cc5cccc(OC)c5o4)cc(OC)c3)cc2C(F)(F)F)CC1,-11,55*!,12,-53*!,53*!,60*!
CC(=O)N1CCc2c(sc(NC(=O)C3CC3)c2-c2nc3ccccc3s2)C1,-9,-50,3,-3,9,-51
C[C@H]1CN([C@@H](C)CO)C(=O)c2cc(-c3ccc(C(=O)N(C)C)cc3)cnc2O[C@H]1CN(C)C(=O)C1CC1,.,.,-5,.,-9,.
Cc1nn(-c2nc3ccccc3[nH]2)c(=O)c2ccccc12,92*,-12,103*,-78*,88*,105*
C(C#CCCCCCCCCC[n+]1ccccc1)#CCCCCCCCCC[n+]1ccccc1,44,53*,.,-38,.,90*
COc1ccccc1CN(C)C[C@@H]1OCc2cn(nn2)CCCC(=O)N([C@H](C)CO)C[C@@H]1C,.,.,2,.,6,.
C[C@@H]1CCCCO[C@H](CN(C)CC2CCCCC2)[C@H](C)CN([C@@H](C)CO)C(=O)c2cc(NS(=O)(=O)c3cn(C)cn3)ccc2O1,.,.,-5,.,-8,.
CCOc1ccc(NC(=O)c2ccccc2OCC(=O)c2ccc(C)cc2)cc1,-30,43,.,-53*,.,-58
COc1ccc(C=NNC(=S)Nc2ccc(F)cc2)cc1OC,78*,-17,50*,1,42,46
